Data on six molecules can be found in PubChem BioAssay (EPA / NIEHS).

Results filed as inconclusive are left out. Activity calls are given as the source filed them. How the source made its calls, unless noted: active means hit-call score of the fitted dose curve at least 0.9, where 1 is the maximum; inconclusive means response in the unintended direction; inactive means score below 0.9.

Experiment [1] deals with Hypoxia-inducible factor 1-alpha (Homo sapiens) (UniProt Q16665). Nature of the experiment: ATG_HIF1a_CIS: Attagene CIS-FACTORIAL HepG2 Assay for human Hypoxia Inducible Factor 1 (HIF1A) (AID 2282951; active means hit-call score of the fitted dose curve at least 0.9, where 1 is the maximum; inactive means score below 0.9). The conditions noted are these: HepG2 Attagene cis-factorial HIF1a reporter transcription; actives raise or lower the signal. Summed up: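 Transient MRTU transfection of human HepG2 liver cells, 24 h compound treatment, then total RNA isolation, oligo(dT) reverse transcription, PCR amplification, fluorescent labelling and capillary electrophoresis of reporter fragments. Gain or loss relative to DMSO.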
Hypoxia-inducible factor 1-alpha (Homo sapiens), sequence (Q16665 whole entry, looked up, the tested form may be a part): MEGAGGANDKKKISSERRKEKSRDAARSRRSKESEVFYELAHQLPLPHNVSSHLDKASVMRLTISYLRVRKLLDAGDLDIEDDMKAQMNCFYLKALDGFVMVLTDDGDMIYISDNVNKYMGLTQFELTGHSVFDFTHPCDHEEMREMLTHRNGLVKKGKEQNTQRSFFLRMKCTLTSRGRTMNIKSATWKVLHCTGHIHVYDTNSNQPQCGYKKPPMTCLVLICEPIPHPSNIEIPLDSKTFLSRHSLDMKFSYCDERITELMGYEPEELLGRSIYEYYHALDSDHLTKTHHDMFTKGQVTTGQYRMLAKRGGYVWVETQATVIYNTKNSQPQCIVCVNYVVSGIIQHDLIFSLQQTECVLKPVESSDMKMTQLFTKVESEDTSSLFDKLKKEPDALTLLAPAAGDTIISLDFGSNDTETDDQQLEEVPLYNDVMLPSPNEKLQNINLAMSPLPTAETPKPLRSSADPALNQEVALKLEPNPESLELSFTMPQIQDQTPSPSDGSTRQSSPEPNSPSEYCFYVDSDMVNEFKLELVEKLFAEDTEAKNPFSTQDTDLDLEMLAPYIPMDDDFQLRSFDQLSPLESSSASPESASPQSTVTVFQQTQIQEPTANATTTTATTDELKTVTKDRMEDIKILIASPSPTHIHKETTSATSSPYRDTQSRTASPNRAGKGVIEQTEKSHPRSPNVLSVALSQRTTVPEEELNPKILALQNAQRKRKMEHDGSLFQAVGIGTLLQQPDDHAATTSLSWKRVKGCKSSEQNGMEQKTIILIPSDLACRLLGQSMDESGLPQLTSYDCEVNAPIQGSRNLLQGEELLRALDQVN

Experiment [2] can be described thus: ATG_M_19_TRANS: Attagene TRANS-FACTORIAL HepG2 Assay for M19 Transcription Factor (Internal Marker) (AID 2282974). The conditions noted are these: HepG2 Attagene TRANS-FACTORIAL M19 internal marker reporter. A digest of the protocol: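 Fluorescence of 6-FAM-labelled reporter cDNA fragments, separated by capillary electrophoresis, served as the readout. These derived from HepG2 cells carrying transfected GAL4-UAS reporter units after 24 h dosing, with DMSO as negative control.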

Experiment [3] in a line: ATG_GAL4_TRANS: Attagene TRANS-FACTORIAL HepG2 Assay for GAL4 (Internal Marker) (AID 2282976). The conditions noted are these: HepG2 Attagene TRANS GAL4 internal marker reporter. A digest of the protocol: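 Background-control readout: GAL4-UAS reporter transcript in transiently transfected HepG2 cells after 24 h compound exposure. Measured by RT-PCR, 6-FAM primer extension, HpaI digest and capillary electrophoresis; gain-of-signal fit versus DMSO.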

For experiment [4], the target named is Oxysterols receptor LXR-alpha (Homo sapiens) (UniProt Q13133). Nature of the experiment: ATG_LXRa_TRANS: Attagene TRANS-FACTORIAL HepG2 Assay for human Liver X Receptor alpha (LXRa) (AID 2282980). The conditions noted are these: HepG2 Attagene TRANS reporter, LXRa transactivation. Summed up: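 HepG2 cells transiently transfected with GAL4-UAS reporter units for chimeric NR-Gal4 proteins, exposed to chemicals for 24 h. Reporter mRNA quantified by RT-PCR and capillary electrophoresis; gain of signal fitted relative to DMSO.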
Oxysterols receptor LXR-alpha (Homo sapiens), sequence (Q13133 whole entry, looked up, the tested form may be a part): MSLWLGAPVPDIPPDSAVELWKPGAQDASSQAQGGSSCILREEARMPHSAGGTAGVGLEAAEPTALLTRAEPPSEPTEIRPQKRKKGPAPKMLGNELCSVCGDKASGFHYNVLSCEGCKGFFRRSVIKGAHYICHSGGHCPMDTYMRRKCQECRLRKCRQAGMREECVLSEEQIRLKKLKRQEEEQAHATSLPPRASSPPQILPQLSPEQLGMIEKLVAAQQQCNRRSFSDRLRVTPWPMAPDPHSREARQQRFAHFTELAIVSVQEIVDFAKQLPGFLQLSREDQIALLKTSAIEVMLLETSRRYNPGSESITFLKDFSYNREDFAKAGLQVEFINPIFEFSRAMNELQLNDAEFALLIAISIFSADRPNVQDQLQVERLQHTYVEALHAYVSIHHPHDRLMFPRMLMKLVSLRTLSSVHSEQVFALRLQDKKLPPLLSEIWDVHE

Experiment [5] concerns the target Nuclear receptor subfamily 4 group A member 2 (Homo sapiens) (UniProt P43354). Nature of the experiment: ATG_NURR1_TRANS: Attagene TRANS-FACTORIAL HepG2 Assay for human Nuclear Receptor Related Protein 1 (NURR1) (AID 2282985). Particulars: HepG2 Attagene TRANS reporter, mRNA readout. A digest of the protocol: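 HepG2 cells transiently transfected with GAL4-UAS reporter units and chimeric NR-Gal4 constructs; chemical exposure 24 h. Reporter mRNA quantified by RT-PCR, fluorescent labelling and capillary electrophoresis; gain of signal fitted relative to DMSO baseline.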

In experiment [6] the target is human RAR-related Orphan Receptor beta (RORb), RORB (gene 6096) (UniProt Q92753). The experiment can be described thus: ATG_RORb_TRANS: Attagene TRANS-FACTORIAL HepG2 Assay for human RAR-related Orphan Receptor beta (RORb) (AID 2283010). Summed up: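 HepG2 cells were transiently transfected with multiplexed GAL4-UAS reporter units expressing chimeric nuclear receptor–GAL4 proteins, then dosed for 24 h. Reporter mRNA was quantified by RT-PCR with fluorescent labelling and capillary electrophoresis; gain of signal was fitted relative to DMSO.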
human RAR-related Orphan Receptor beta (RORb), RORB (gene 6096), sequence (Q92753 whole entry, looked up, the tested form may be a part): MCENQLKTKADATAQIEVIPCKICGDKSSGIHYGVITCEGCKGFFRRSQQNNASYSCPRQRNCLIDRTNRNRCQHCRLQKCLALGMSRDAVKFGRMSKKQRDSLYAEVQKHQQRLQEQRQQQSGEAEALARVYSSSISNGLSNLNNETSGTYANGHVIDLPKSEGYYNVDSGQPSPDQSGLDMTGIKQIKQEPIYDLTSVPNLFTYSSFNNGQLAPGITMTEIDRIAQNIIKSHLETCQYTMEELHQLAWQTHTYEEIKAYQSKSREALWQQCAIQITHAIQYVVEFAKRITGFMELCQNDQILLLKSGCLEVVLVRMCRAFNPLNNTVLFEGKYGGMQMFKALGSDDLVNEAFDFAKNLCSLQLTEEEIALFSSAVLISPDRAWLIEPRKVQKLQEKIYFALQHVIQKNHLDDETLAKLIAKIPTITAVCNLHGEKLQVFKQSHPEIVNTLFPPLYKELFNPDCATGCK

Experiment [7] deals with human Thyroid Receptor alpha (THRa1), THRA (gene 7067) (UniProt P10827). Nature of the experiment: ATG_THRa1_TRANS: Attagene TRANS-FACTORIAL HepG2 Assay for human Thyroid Receptor alpha (THRa1) (AID 2283014). Summed up:
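HepG2 cells transiently transfected with chimeric NR-Gal4 and GAL4-UAS reporter units, dosed 24 h. Reporter mRNA quantified by RT-PCR, fluorescent labeling, HpaI digestion and capillary electrophoresis; gain-of-signal fit versus DMSO.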

Experiment [8] has as its target human Vitamin D Receptor (VDR), VDR (gene 7421) (UniProt P11473). Nature of the experiment: ATG_VDR_TRANS: Attagene TRANS-FACTORIAL HepG2 Assay for human Vitamin D Receptor (VDR) (AID 2283022). Summed up:
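HepG2 cells were transiently transfected with GAL4-UAS reporter units and a chimeric VDR-Gal4 construct, then dosed for 24 hours. Reporter mRNA was quantified by RT-PCR, fluorescent labeling, HpaI digestion and capillary electrophoresis; gain of signal analysed vs DMSO.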

The nature of experiment [9]: TOX21_p53_BLA_p4_viability: Viability Assessment in the Tox21 HCT-116 p53 Agonism Beta-lactamase Assay, Phase 4 (AID 2283597).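 Further: hits lower the luminescence signal meaning cytotoxicity.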 Summed up:
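HCT-116 p53-bla cells, 4000/well, dosed after 5 h attachment and incubated 16 h at 37 °C, 5% CO2. Viability from CellTiter-Glo ATP luminescence after 30 min at room temperature, taken after the beta-lactamase read; loss of signal indicates cytotoxicity.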

Experiment [10] addresses human Peroxisome Proliferator-activated Receptor alpha (PPARa), PPARA (gene 5465) (UniProt Q07869). Nature of the experiment: ATG_PPARa_TRANS: Attagene TRANS-FACTORIAL HepG2 Assay for human Peroxisome Proliferator-activated Receptor alpha (PPARa) (AID 2283001). A digest of the protocol: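 HepG2 cells transiently transfected with multiplexed GAL4-UAS reporter units and chimeric NR-Gal4 constructs were dosed for 24 h. Reporter mRNA was measured by RT-PCR with fluorescent labelling and capillary electrophoresis; gain of signal fitted against DMSO.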

The nature of experiment [11]: ATG_PPRE_CIS: Attagene CIS-FACTORIAL HepG2 Assay for human Peroxisome Proliferator-activated Response Element (PPRE) (AID 2282958; active means hit-call score of the fitted dose curve at least 0.9, where 1 is the maximum; inactive means score below 0.9). The conditions noted are these: HepG2 PPRE cis-element reporter, Attagene transcription factor profiling; actives raise or lower the signal. Summed up:
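HepG2, transient MRTU transfection (cis promoter elements, endogenous TFs). 24 h dosing. RNA → oligo(dT) RT → PCR → 6-FAM primer extension → HpaI digest → CE. Bidirectional fit vs DMSO.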

The target of experiment [12] is Nuclear receptor subfamily 1 group I member 3 (Homo sapiens) (UniProt Q14994). Nature of the experiment: ATG_CAR_TRANS: Attagene TRANS-FACTORIAL HepG2 Assay for human Constitutive Androstane Receptor (CAR) (AID 2282969).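 Further: activators raise reporter mRNA above DMSO so AC50 marks induction.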 The conditions noted are these: HepG2 Attagene TRANS-FACTORIAL CAR reporter. A digest of the protocol: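 HepG2 cells transiently transfected with multiplexed GAL4-UAS reporter units expressing chimeric NR-Gal4 proteins; compound exposure 24 h. Reporter mRNA measured by RT-PCR, 6-FAM labelling, HpaI digestion and capillary electrophoresis; gain-of-signal fitted against DMSO baseline.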
Nuclear receptor subfamily 1 group I member 3 (Homo sapiens), sequence (Q14994 whole entry, looked up, the tested form may be a part): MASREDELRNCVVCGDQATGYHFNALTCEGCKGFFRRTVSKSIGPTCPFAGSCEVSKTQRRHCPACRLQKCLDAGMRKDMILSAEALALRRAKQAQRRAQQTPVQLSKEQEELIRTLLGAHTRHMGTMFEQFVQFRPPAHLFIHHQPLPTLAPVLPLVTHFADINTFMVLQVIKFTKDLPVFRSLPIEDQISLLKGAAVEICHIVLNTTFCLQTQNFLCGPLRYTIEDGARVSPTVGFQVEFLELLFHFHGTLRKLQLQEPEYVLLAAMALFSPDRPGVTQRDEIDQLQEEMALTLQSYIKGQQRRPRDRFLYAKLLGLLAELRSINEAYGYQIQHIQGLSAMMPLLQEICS

Experiment [13] has as its target Peroxisome proliferator-activated receptor gamma (Homo sapiens) (UniProt P37231). The experiment can be described thus: ATG_PPARg_TRANS: Attagene TRANS-FACTORIAL HepG2 Assay for human Peroxisome Proliferator-activated Receptor-gamma (PPARg) (AID 2283007). Summed up: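 Transient transfection of HepG2 with GAL4-UAS-driven reporter units; chemical dosing 24 h; total RNA → oligo(dT) RT → PCR with reporter primers → 6-FAM primer extension → HpaI digest 2 h 37 C → capillary electrophoresis. Positive direction vs DMSO.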

Experiment [14] deals with human Peroxisome Proliferator-activated Receptor delta (PPARd), PPARD (gene 5467) (UniProt Q03181). Nature of the experiment: ATG_PPARd_TRANS: Attagene TRANS-FACTORIAL HepG2 Assay for human Peroxisome Proliferator-activated Receptor delta (PPARd) (AID 2283002). A digest of the protocol:
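Multiplexed trans-activation format: HepG2 liver cells expressing exogenous NR-Gal4 chimeras and GAL4-UAS reporters were exposed for 24 h. Reporter mRNA was detected by RT-PCR with capillary electrophoresis fluorescence; activity fitted as gain of signal relative to DMSO.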

Experiment [15] in a line: TOX21_p53_BLA_p3_viability: Viability Assessment in the Tox21 HCT-116 p53 Agonism Beta-lactamase Assay, Phase 3 (AID 2283593).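 Further: cells exposed to compound for 16 h before reading.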 Summed up:
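HCT-116 cells (4000/well) rested 5 h at 37C, then got DMSO compounds by pin tool (217-fold dilution) for 16 h at 37C, 5% CO2. After the bla read, CellTiter-Glo was added and luminescence read at 30 min, room temperature.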

The target of experiment [16] is Bile acid receptor (Homo sapiens) (UniProt Q96RI1). Nature of the experiment: ATG_IR1_CIS: Attagene CIS-FACTORIAL HepG2 Assay for human Nuclear Receptor Subfamily 1 Group H Member 4 (NR1H4), IR1 submotif (AID 2282946; active means hit-call score of the fitted dose curve at least 0.9, where 1 is the maximum; inactive means score below 0.9). The conditions noted are these: IR1 reporter transcription, actives raise or lower the signal. A digest of the protocol:
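Transient MRTU transfection, HepG2; 24 h dosing; RNA → RT-PCR → 6-FAM primer extension → HpaI digest → capillary electrophoresis fluorescence. Gain/loss of signal fitted relative to DMSO.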

In experiment [17] the target is human RAR-related Orphan Receptor gamma (RORg), RORC (gene 6097) (UniProt P51449). The experiment can be described thus: ATG_RORg_TRANS: Attagene TRANS-FACTORIAL HepG2 Assay for human RAR-related Orphan Receptor gamma (RORg) (AID 2283011). A digest of the protocol: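 HepG2 cells transiently transfected with GAL4-UAS reporter units and chimeric RORg-Gal4 construct; after 24 h chemical exposure, reporter mRNA measured by RT-PCR with fluorescent capillary electrophoresis, gain of signal fitted against DMSO.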

Experiment [18] addresses Bile acid receptor (Homo sapiens) (UniProt Q96RI1). Nature of the experiment: ATG_FXR_TRANS: Attagene TRANS-FACTORIAL HepG2 Assay for Farnesoid X Receptor (FXR) (AID 2282979).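 Further: hits raise reporter mRNA above DMSO so AC50 marks FXR activation.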 The conditions noted are these: HepG2 Attagene TRANS FXR-GAL4 reporter transcription. A digest of the protocol:
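HepG2 cells were transiently transfected with GAL4-UAS reporters driven by chimeric NR-Gal4 proteins and dosed for 24 h. Reporter mRNA was quantified by RT-PCR, fluorescent labelling, HpaI digestion and capillary electrophoresis, with gain of signal scored versus DMSO.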

A short description of experiment [19]: ACEA_ER_AUC_viability: ACEA Biosciences xCELLigence Real-Time Cell Analysis on Estrogen Receptor Agonism for Viability (AID 2283782).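 Further: continuous compound exposure with impedance area under curve over 80 h; hit means loss of impedance signal meaning reduced cell growth or viability.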 Summed up: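 T-47D human breast cells in phenol red-free RPMI1640 with 10% charcoal-stripped FBS were dosed with an 8-point 1:4 dilution series from 100 uM top final concentration, in duplicate. Impedance-based growth was followed for 80 h; AUC analysed versus DMSO.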

Nuclear receptor subfamily 4 group A member 2 (Homo sapiens), sequence (P43354 whole entry, looked up, the tested form may be a part): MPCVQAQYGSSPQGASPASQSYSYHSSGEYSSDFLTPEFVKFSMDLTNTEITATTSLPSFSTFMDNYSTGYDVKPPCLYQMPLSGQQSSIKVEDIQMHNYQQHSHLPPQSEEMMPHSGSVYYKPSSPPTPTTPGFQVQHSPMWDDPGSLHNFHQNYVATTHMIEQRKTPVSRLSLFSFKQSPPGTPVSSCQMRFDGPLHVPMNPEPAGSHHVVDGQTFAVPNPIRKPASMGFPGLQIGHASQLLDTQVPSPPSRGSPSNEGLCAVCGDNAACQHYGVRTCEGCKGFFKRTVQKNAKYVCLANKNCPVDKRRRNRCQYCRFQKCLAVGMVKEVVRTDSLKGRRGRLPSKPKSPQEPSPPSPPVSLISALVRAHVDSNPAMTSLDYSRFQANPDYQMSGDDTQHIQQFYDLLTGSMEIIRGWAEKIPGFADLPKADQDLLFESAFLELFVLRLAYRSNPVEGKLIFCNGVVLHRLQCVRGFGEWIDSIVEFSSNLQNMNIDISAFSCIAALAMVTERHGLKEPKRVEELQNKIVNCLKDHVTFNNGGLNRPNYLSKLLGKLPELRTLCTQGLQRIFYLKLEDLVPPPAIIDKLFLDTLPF
human Thyroid Receptor alpha (THRa1), THRA (gene 7067), sequence (P10827 whole entry, looked up, the tested form may be a part): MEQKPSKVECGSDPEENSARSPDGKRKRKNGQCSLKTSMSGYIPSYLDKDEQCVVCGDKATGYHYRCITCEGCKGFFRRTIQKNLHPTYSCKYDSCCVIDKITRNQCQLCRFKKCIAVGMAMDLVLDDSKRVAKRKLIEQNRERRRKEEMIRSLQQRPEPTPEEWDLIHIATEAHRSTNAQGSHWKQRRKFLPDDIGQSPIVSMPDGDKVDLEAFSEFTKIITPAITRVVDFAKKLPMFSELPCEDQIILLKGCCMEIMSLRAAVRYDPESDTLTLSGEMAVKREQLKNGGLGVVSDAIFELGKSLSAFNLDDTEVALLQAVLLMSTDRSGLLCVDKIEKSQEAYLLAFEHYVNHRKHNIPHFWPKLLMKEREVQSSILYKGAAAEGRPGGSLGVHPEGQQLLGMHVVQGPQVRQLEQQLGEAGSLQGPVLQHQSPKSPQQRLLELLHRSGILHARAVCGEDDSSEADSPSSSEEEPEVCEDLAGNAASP
Bile acid receptor (Homo sapiens), sequence (Q96RI1 whole entry, looked up, the tested form may be a part): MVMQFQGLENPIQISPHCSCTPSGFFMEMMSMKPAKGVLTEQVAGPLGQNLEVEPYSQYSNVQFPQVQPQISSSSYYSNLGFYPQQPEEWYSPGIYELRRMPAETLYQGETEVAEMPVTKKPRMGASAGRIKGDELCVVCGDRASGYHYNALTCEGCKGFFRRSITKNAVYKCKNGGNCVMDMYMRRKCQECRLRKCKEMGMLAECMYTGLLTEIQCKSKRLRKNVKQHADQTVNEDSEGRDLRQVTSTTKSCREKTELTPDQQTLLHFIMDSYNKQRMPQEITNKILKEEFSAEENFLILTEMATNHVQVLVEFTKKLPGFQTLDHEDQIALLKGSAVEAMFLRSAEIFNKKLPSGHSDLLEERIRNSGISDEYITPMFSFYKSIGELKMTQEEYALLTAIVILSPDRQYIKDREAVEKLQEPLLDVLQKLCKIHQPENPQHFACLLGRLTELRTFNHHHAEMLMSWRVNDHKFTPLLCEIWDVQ
human Vitamin D Receptor (VDR), VDR (gene 7421), sequence (P11473 whole entry, looked up, the tested form may be a part): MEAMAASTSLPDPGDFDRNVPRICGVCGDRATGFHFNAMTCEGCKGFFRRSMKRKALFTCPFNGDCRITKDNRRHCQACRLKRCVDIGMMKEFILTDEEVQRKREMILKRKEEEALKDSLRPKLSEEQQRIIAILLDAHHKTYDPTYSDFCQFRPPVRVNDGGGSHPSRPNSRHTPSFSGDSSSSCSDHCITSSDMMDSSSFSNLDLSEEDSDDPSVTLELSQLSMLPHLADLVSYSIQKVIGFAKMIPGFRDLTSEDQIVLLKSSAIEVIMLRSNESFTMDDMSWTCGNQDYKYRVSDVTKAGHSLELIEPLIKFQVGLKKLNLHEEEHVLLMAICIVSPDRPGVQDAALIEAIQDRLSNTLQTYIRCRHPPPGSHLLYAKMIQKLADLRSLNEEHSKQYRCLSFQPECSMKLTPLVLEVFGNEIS
Peroxisome proliferator-activated receptor gamma (Homo sapiens), sequence (P37231 whole entry, looked up, the tested form may be a part): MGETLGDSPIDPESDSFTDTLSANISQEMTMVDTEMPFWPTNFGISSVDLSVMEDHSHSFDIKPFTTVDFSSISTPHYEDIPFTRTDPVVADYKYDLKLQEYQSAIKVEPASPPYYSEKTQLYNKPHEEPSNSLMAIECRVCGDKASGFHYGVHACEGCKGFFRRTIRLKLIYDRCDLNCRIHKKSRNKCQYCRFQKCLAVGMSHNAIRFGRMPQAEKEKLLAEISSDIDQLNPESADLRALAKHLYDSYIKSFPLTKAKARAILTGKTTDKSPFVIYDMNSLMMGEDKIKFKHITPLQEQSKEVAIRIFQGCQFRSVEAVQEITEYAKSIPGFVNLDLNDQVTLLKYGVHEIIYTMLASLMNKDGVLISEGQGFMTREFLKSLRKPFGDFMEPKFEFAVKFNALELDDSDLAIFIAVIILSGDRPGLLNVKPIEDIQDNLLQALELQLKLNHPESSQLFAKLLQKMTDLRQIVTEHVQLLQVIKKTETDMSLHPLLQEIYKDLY

Take `CC1=NN(c2cc(Cl)c(S(=O)(=O)O)cc2Cl)C(=O)C1N=Nc1ccc(S(=O)(=O)O)cc1` (stereo unspecified): the molecule was called inactive in [1], in experiment [2], in experiment [3], in [4], in [5] and in experiment [6]. In addition, the molecule was classed as inactive in experiment [7], in [8] and in experiment [9].
Take `CC(O)(P(=O)(O)O)P(=O)(O)O`: the call in [3], in experiment [4], in experiment [10] and in experiment [7] was inactive.
Regarding `OCCN(CCO)c1cccc(Cl)c1`, the molecule was classed as inactive in experiment [1], in [11], in experiment [12], in [3], in [13] and in experiment [8].
Regarding `CC1=C(CC(=O)O)c2cc(F)ccc2/C1=C\c1ccc(S(C)=O)cc1` (stereo unspecified), the molecule was classed as inactive in [11], in experiment [12], in [2], in experiment [4], in [5] and in [10]. For the same molecule, the molecule was called inactive in experiment [14], in experiment [6], in [7], in [15] and in experiment [9]. Further, the AC50 (usually the concentration at which the activity in the assay is half-maximal) in experiment [13] was 24.2 µM (active).
Take `NC(=O)c1ccc(N)cc1`: the molecule was called inactive in experiment [16], in experiment [1], in [12], in [3], in [4] and in experiment [5]. For the same molecule, the molecule was classed as inactive in [17], in experiment [8] and in experiment [9].
Turning to `C/C=C(\C)C(=O)OCC/C=C\CC`, the outcome in experiment [16], in experiment [1], in [12], in [2], in [3] and in experiment [18] was inactive. Moreover, the molecule was called inactive in [4], in experiment [5], in experiment [17], in experiment [8] and in experiment [19].
